# About 2,600 (0.79%) of roughly 330,000 compounds were called active.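 The calls were made as follows: active = mean ATP rescue above about 67%, or every replicate alone reaching that limit (limit read from the data, passing the limit was not always enough); inconclusive = no clear call, values can overlap the other calls; inactive = mean under the limit and some replicate under it.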 What follows is part of a selection rich in actives, with near analogues and random picks from the rest.
# Test: protection of differentiated C2C12 cells from simvastatin – single point, plate reader, primary screen (AID 602340);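 also: myotubes were challenged with 10 µM simvastatin during compound exposure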
# Conditions: C2C12 myotubes + simvastatin, ATP luminescence, 48 h; at 7.49 µM; stronger effect = higher value; scaled: DMSO 0, geranylgeraniol control 100
row,Structure (SMILES),rescue of ATP level
1,Cc1cc(C(=O)OCC(=O)c2c(N)n(C)c(=O)n(C)c2=O)c(C)o1,148% (active)
2,CN1CCCCN2[C@H](CO)[C@H](c3ccc(-c4ccc(F)cc4)cc3)[C@@H]2C1,1.44% (inactive)
3,CCCNC(=O)C[C@H]1CC[C@@H]2[C@H](COC[C@H](O)CN2CC2CCCCC2)O1,-0.493% (inactive)
4,C[C@@H]1CN([C@@H](C)CO)C(=O)c2cccc(NS(=O)(=O)c3cn(C)cn3)c2O[C@@H]1CN(C)Cc1ccc(Cl)c(Cl)c1,-13.1% (inactive)
5,C[C@H](CO)N1C[C@H](C)[C@@H](CN(C)Cc2cccc(F)c2)Oc2cc(C#CC3CC3)ccc2S1(=O)=O,-17.1% (inactive)
6,O=C(C[C@@H]1C=C[C@H](NC(=O)Nc2ccc(C(F)(F)F)cc2)[C@H](CO)O1)NCc1cccc(F)c1,18.6% (inactive)
7,CCc1nc2ccccc2n(CCOCCOCCn2c(=O)c(CC)nc3ccccc32)c1=O,114% (active)
8,Cc1cccc(C=CC(=O)c2ccc(Cl)cc2)c1,3.66% (inactive)
9,Cc1ccc(SCC(=O)NC(=O)NCc2ccco2)c(C)c1,95.8% (active)
10,NC(=O)Nc1ccc(C(=O)OCC(=O)NC2CCCc3ccccc32)cc1 (centres undefined),-1.62% (inactive)
11,C[C@@H]1CN([C@@H](C)CO)C(=O)Cc2cc(NS(=O)(=O)c3ccc(Cl)cc3)ccc2O[C@H]1CN(C)Cc1ccc(C(F)(F)F)cc1,96.2% (active)
12,Cc1cc(=O)n2c3c(cccc13)CCC2,0.243% (inactive)
13,O=C(N[C@H]1CC[C@@H](CCn2cc(Cc3ccccc3)nn2)O[C@H]1CO)c1cnccn1,-1.98% (inactive)
14,Cn1c(N)c(C(=O)COC(=O)c2ccc3ccccc3c2)c(=O)n(C)c1=O,-2.95% (inactive)
15,Cc1ccccc1S(=O)(=O)Nc1ccc2c(c1)C(=O)N(C)[C@H]1CC[C@@H](CC(=O)O)O[C@H]1CO2,10.2% (inactive)
16,CC(C)(C)OC(=O)Nc1ccc([C@@H](NC(=O)OC(C)(C)C)C(=O)OC(C)(C)C)cc1,83.1% (active)
17,CCC1(CC)NC(=O)N(CC(=O)OCC(=O)c2cc(C)c(C)cc2C)C1=O,8.64% (inactive)
18,CCOC(=O)C1CCN(C(=O)COc2cccc3ccccc23)CC1,-0.757% (inactive)
19,COc1ccc(C2=NN(C(=O)CSc3nnnn3C)C(c3ccco3)C2)cc1 (centres undefined),-6.88% (inactive)
20,C[C@@H]1CN([C@H](C)CO)S(=O)(=O)c2ccc(C#CCC3CCCC3)cc2O[C@H]1CN(C)Cc1ccc(C(=O)O)cc1,3.68% (inactive)
21,C[C@H](CO)N1C[C@H](C)[C@H](CN(C)C(=O)C2CCOCC2)Oc2ncc(-c3ccccc3)cc2C1=O,-10.6% (inactive)
22,O=C(O)C1CC=CCC1C(=O)NCCc1ccccc1 (centres undefined),104% (active)
23,COCC(=O)Nc1ccc2c(c1)[C@H]1C[C@H](CC(=O)NCc3cccnc3)O[C@H](CO)[C@H]1O2,-1.76% (inactive)
24,COC(=O)c1cnn2c(C(F)(F)F)cc(-c3ccco3)nc12,0.418% (inactive)
25,CCc1ccc(CNC(=O)C2CCCN(c3nc4ccccc4o3)C2)cc1 (centres undefined),28.3% (inactive)
26,OCCCNc1nc(-c2ccccc2)c2cc(Cl)ccc2n1,1.1% (inactive)
27,CCCNC(=O)N[C@@H]1CC[C@@H](CCn2cc(C3CC3)nn2)O[C@@H]1CO,4.61% (inactive)

row,Structure (SMILES),rescue of ATP level
1,C[C@H]1CN([C@@H](C)CO)C(=O)c2cc(C#CC3CCCCC3)cnc2O[C@@H]1CN(C)C(=O)Cc1ccccn1,16.9% (inactive)
2,C[C@@H]1CCCCO[C@@H](CN(C)Cc2ccc(Cl)c(Cl)c2)[C@@H](C)CN([C@@H](C)CO)C(=O)c2cc(NS(C)(=O)=O)ccc2O1,-1.95% (inactive)
3,C[C@H]1CN([C@@H](C)CO)C(=O)c2cc(-c3cccc(C(=O)N(C)C)c3)cnc2O[C@H]1CN(C)S(=O)(=O)c1ccccc1,-7.9% (inactive)
4,C[C@@H]1CN([C@@H](C)CO)C(=O)Cc2cc(NC(=O)CCN3CCOCC3)ccc2O[C@H]1CN(C)S(=O)(=O)c1ccccc1,-6.12% (inactive)
5,C/C=C/c1ccc2c(c1)O[C@@H](CN(C)C(=O)C1CCOCC1)[C@H](C)CN([C@H](C)CO)S2(=O)=O,7.79% (inactive)
6,CS(=O)(=O)c1ccc(C(=O)NNC(=O)c2cccs2)cc1,19.1% (inactive)
7,CC=Cc1ccc2n(c1=O)C[C@@H]1[C@@H](CO)[C@H](C(=O)N3CCc4ccccc4C3)N(C(=O)C3CCC3)[C@H]21 (mixture of isomers),17.5% (inactive)
8,C[C@@H]1CN([C@H](C)CO)C(=O)c2cccc(NC(=O)Nc3cccc4ccccc34)c2O[C@@H]1CN(C)C(=O)Nc1ccc(F)cc1,98.6% (active)
9,CC=CCn1c(SCCCc2ccccc2)nc2c1c(=O)[nH]c(=O)n2C,1.54% (inactive)
10,O=C(CSc1nnc(-c2ccccc2O)o1)NC1CCCCC1,-6.5% (inactive)
11,N#CCC(=O)Nc1ccc(C(=O)OCC(=O)Nc2sc3c(c2C#N)CCCC3)cc1,4.12% (inactive)
12,CO[C@@H]1CN(C)C(=O)c2cc(NC(=O)Nc3cc(F)ccc3F)ccc2OC[C@@H](C)N(C)C[C@H]1C,-33.7% (inactive)
13,CC(=N\NC(=O)c1cc(Br)ccc1O)/C(=N/O)C(=O)Nc1ccccc1,-1.86% (inactive)
14,O=C(Nc1ccccc1F)N[C@@H]1CC[C@H](CC(=O)N2CCCCC2)O[C@H]1CO,4.38% (inactive)
15,Cc1noc(C)c1NC(=O)N[C@@H]1CC[C@H](CCNC(=O)C2CCC2)O[C@@H]1CO,3.99% (inactive)
16,COCC(=O)Nc1ccc2c(c1)OC[C@@H](C)N(C(=O)CC1CC1)C[C@@H](C)[C@@H](OC)CN(C)C2=O,15.1% (inactive)
17,C[C@@H]1CN([C@@H](C)CO)C(=O)c2cc(C#CC(C)(C)O)cnc2O[C@@H]1CN(C)C(=O)C1CCOCC1,16.9% (inactive)
18,COc1ccc(-c2ccc3n(c2=O)C[C@@H]2[C@@H](CO)[C@H](C(=O)Nc4ccccc4)[C@H]3N2C)cc1,-0.124% (inactive)
19,CCNC(=O)C[C@@H]1C=C[C@@H](NC(=O)C2CCOCC2)[C@@H](CO)O1,-1.82% (inactive)
20,C[C@@H]1CCCCO[C@@H](CN(C)Cc2ccc(Cl)c(Cl)c2)[C@H](C)CN([C@@H](C)CO)C(=O)c2cc(NS(C)(=O)=O)ccc2O1,98% (active)
21,COCC#Cc1ccc2c(c1)O[C@H](CN(C)Cc1ccc3c(c1)OCO3)[C@H](C)CN([C@H](C)CO)S2(=O)=O,15.6% (inactive)
22,COCC(=O)Nc1ccc2c(c1)OC[C@H](C)N(C(=O)c1cnccn1)C[C@@H](C)[C@H](OC)CN(C)C2=O,3.92% (inactive)
23,C[C@@H]1CN([C@@H](C)CO)C(=O)Cc2cc(NS(=O)(=O)c3ccc(Cl)cc3)ccc2O[C@H]1CN(C)C(=O)Nc1cccc2ccccc12,25% (inactive)
24,CC(C)NC(=O)Nc1ccc2c(c1)CC(=O)N([C@H](C)CO)C[C@H](C)[C@@H](CN(C)C(=O)Nc1ccc(F)cc1)O2,-12.6% (inactive)
25,C[C@@H]1CCCCO[C@H](CN(C)S(=O)(=O)c2cn(C)cn2)[C@H](C)CN([C@@H](C)CO)C(=O)c2cc(NC(=O)Nc3ccc(C(F)(F)F)cc3)ccc2O1,0.993% (inactive)
26,O=C(N[C@H]1C=C[C@@H](CC(=O)N2CCCCC2)O[C@@H]1CO)c1ccc2c(c1)OCO2,-0.462% (inactive)
27,C[C@H](CO)N1C[C@H](C)[C@@H](CN(C)Cc2ccc(-c3ccccc3)cc2)Oc2ccc(NC(=O)CCC(F)(F)F)cc2CC1=O,74.7% (active)

row,Structure (SMILES),rescue of ATP level
1,CCCN1[C@@H]2c3ccc(-c4ccccc4OC)c(=O)n3C[C@H]1[C@H](CO)[C@H]2C(=O)NCc1ccccn1,-9.62% (inactive)
2,COC(=O)C[C@H]1CC[C@H](NC(=O)Nc2ccc(C(F)(F)F)cc2)[C@H](CO)O1,-6.07% (inactive)
3,CN1CCN(CCCNC(=O)c2ccc(/C=C3\Oc4ccccc4N(Cc4ccc(Cl)cc4)C3=O)cc2)CC1,88.6% (active)
4,Cc1ccc(-c2csc(NC3OC(=O)c4ccccc43)n2)cc1 (centres undefined),-7.28% (inactive)
5,Cc1c(C(=O)N2CCN(c3ccc(F)cc3)CC2)oc2c1C(=O)CCC2,87.3% (active)
6,COc1ccccc1-c1nnc(SCC(=O)N2CC(C)CC(C)C2)o1 (centres undefined),120% (active)
7,CO[C@@H]1CC[C@@H]2CCOc3ccc(C#N)cc3C(=O)N(C)[C@H](C)C(=O)N(C)C[C@@H]1O2,4.94% (inactive)
8,CCOc1ccc(C(CC(=O)O)n2cnnn2)cc1OC (centres undefined),5.44% (inactive)
9,O=C(NCc1nnnn1-c1ccc(Cl)cc1)c1ccc2c(c1)OCO2,-0.994% (inactive)
10,Cc1ccccc1-n1c(SCC(=O)Nc2cccc3ccccc23)nc(O)cc1=O,7.58% (inactive)
11,CO[C@H]1CN(C)C(=O)c2cc(NC(=O)C3CC3)ccc2OC[C@H](C)N(Cc2ccccc2)C[C@H]1C,14.1% (inactive)
12,CCN1C(=O)N[C@@H](c2ccccc2)C(C(=O)OC)=C1C,-1.21% (inactive)
13,CCC(CC)c1nnc(NC(=O)C2CCN(C(=O)c3ccco3)CC2)s1,-3.16% (inactive)
14,O=C(NCc1ccco1)c1cc2sccc2n1Cc1ccc(F)cc1,160% (active)
15,Cc1c(C(C)(C)O)[nH]c2ccc(C#N)cc12,81.3% (active)
16,COC(=O)C1=C(C)N(C)C(C)=C(C(=O)OC)C1c1cccc(Br)c1,89.2% (active)
17,COc1ccc(S(=O)(=O)Nc2cccc3c2O[C@@H](CN(C)C(=O)Nc2ccccc2)[C@@H](C)CN([C@H](C)CO)C3=O)cc1,-38.3% (inactive)
18,O=C(C[C@@H]1C[C@H]2c3cc(NC(=O)Nc4ccccc4)ccc3O[C@H]2[C@@H](CO)O1)NCc1cccnc1,4.89% (inactive)
19,CCOC(=O)C1CCN(C(=O)Cn2cc(C#N)c3ccccc32)CC1,99.6% (active)
20,CCCN(C)C[C@@H]1Oc2ncc(C#CC3CC3)cc2C(=O)N([C@H](C)CO)C[C@H]1C,8.64% (inactive)
21,O=C(NCC[C@H]1CC[C@H](NS(=O)(=O)c2cccc(F)c2)[C@H](CO)O1)C1CCCCC1,0.841% (inactive)
22,CN(C)C(=O)C[C@@H]1CC[C@H](NC(=O)NC2CCCCC2)[C@@H](CO)O1,-1.33% (inactive)
23,CNC(=O)C[C@H]1CC[C@H]2[C@H](COc3ccc(NC(=O)c4cc(C)on4)cc3C(=O)N2C)O1,7.63% (inactive)
24,O=C(N[C@@H]1CC[C@H](CCn2cc(-c3ccccn3)nn2)O[C@@H]1CO)c1ccccc1,0.826% (inactive)
25,CNC(=O)C[C@H]1CC[C@@H]2[C@H](COc3ccc(NC(=O)C(C)C)cc3C(=O)N2C)O1,5.79% (inactive)
